Where “and” joins values, the source holds several entries; their conditions need not be identical. Equal entries are not always repeated. Inconclusive results are not listed. The source holds several records for some structures; these can differ, active in one and inactive in another. Calls of active or inactive are those of the source. The calls were made as follows, unless noted: active = hit-call score of the fitted dose curve at least 0.9, where 1 is the maximum; inactive = score below 0.9.
Assays:
[1] = ACEA_ER_80hr: ACEA Biosciences xCELLigence Real-Time Cell Analysis on Estrogen Receptor Agonism for Proliferation (AID 2282667; active = hit-call score of the fitted dose curve at least 0.9, where 1 is the maximum); settings: T47D proliferation, impedance (xCELLigence), 80 h
Method in brief: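 T-47D cells monitored by electrical impedance (xCELLigence) with compound present throughout; 80 h timepoint, positive-direction fitting versus DMSO. Eight-point 1:4 dilutions from 100 uM final, duplicate plates.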

[2] = ATG_CRE_CIS: Attagene CIS-FACTORIAL HepG2 Assay for human cAMP Responsive Element (CRE) binding protein 3 (AID 2282926); settings: HepG2 CRE cis-reporter, Attagene multiplexed mRNA; actives raise or lower the signal
Method in brief: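 Induced reporter mRNA from a CRE cis element, measured in HepG2 among many multiplexed units at 24 h. Detection used RT-PCR plus capillary electrophoresis of fluorescent fragments; DMSO served as negative control.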

[3] = APR_HepG2_CellCycleArrest_24hr: Apredica 24-hour HepG2 Assay for Cell Cycle Arrest (AID 2282905); settings: imaging, actives raise or lower the signal;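 also: cell cycle arrest scored as ratio of 2N to 4N nuclear DNA content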
Method in brief: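 After 24 h exposure at 0.39–200 uM in 0.5% DMSO, fixed cells received Hoechst 33342 staining. Imaging quantified per-nucleus DNA content; gain or loss fitted against DMSO controls.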

[4] = APR_HepG2_NuclearSize_24hr: Apredica 24-hour HepG2 Assay for Nuclear Size (AID 2282907); settings: high-content imaging, actives raise or lower the signal
Method in brief: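 Nuclear size from Hoechst 33342-stained, formaldehyde-fixed HepG2 nuclei imaged by high-content microscopy, after 24 h dosing at ten concentrations from 0.39 to 200 uM in 0.5% DMSO; gain or loss relative to DMSO baseline.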

[5] = APR_HepG2_CellLoss_24hr: Apredica 24-hour HepG2 Assay for Cell Loss (AID 2282908); settings: high-content imaging;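 as to AC50: fit in both directions so a hit may be cell loss or gain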
Method in brief: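 Nuclei stained with Hoechst 33342 after formaldehyde fixation (3.7%) were imaged at 20x to count cells. Exposure lasted 24 hr, at ten concentrations from 0.39 to 200 uM in duplicate, with 0.5% v/v DMSO. Fit bidirectional, relative to DMSO.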

[6] = APR_HepG2_MicrotubuleCSK_24hr: Apredica 24-hour HepG2 Assay for Microtubule CSK Stabilty (AID 2282909); settings: HepG2 microtubule cytoskeleton imaging, actives raise or lower the signal
Method in brief: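 Fixed HepG2 cells were stained for alpha-tubulin and imaged after 24 hr exposure to ten concentrations spanning 0.39–200 uM in 0.5% DMSO. Signal change was fitted in both directions relative to DMSO; taxol was the positive control.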

[7] = APR_HepG2_MitoMembPot_24hr: Apredica 24-hour HepG2 Assay for Mitochondrial Membrane Potential (AID 2282911); settings: imaging, actives raise or lower the signal
Method in brief: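 HepG2 cells exposed 24 h to 0.39–200 uM compounds in duplicate, 0.5% v/v DMSO final. MitoTracker Red CMXRos 250 nM loaded 30 min before formaldehyde fixation; high-content imaging at 20x, bidirectional fit versus DMSO.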

[8] = APR_HepG2_MitoMass_24hr: Apredica 24-hour HepG2 Assay for Mitochondrial Mass (AID 2282912); settings: high-content imaging, actives raise or lower the signal
Method in brief: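 Endpoint is MitoTracker Red CMXRos (250 nM, 30 min, pre-fixation) intensity from 20x high-content imaging, nuclei located by Hoechst. Human HepG2 cells received ten concentrations from 0.39 to 200 uM in 0.5% DMSO for 24 hr, duplicate wells. Bidirectional fit relative to DMSO.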

[9] = APR_HepG2_p53Act_24hr: Apredica 24-hour HepG2 Assay for p53 Activation (AID 2282913); settings: high-content imaging, actives raise or lower the signal;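 also: p53 protein immunofluorescence averaged per cell in HepG2 with Hoechst nuclei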
Method in brief: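 HepG2 cells exposed 24 h to compounds at 0.39–200 uM in duplicate, 0.5% v/v DMSO final; fixed, permeabilized, stained with anti-p53 antibody and Hoechst 33342; fluorescence imaging; bidirectional curve fit versus DMSO.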

[10] = APR_HepG2_CellCycleArrest_72hr: Apredica 72-hour HepG2 Assay for Cell Cycle Arrest (AID 2282914); settings: high-content imaging, actives raise or lower the signal
Method in brief: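 HepG2 cells exposed 72 h in duplicate to 0.39–200 uM compound, 0.5% DMSO final. Formaldehyde-fixed, Hoechst 33342-stained nuclei imaged at 20x, six fields per well; DNA content per valid cell quantified by cell-cycle image analysis, bidirectional fit versus DMSO.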

[11] = APR_HepG2_CellLoss_72hr: Apredica 72-hour HepG2 Assay for Cell Loss (AID 2282915); settings: high-content imaging
Method in brief: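 HepG2 cells were exposed for 72 hr to compounds at 0.39–200 uM (ten concentrations, duplicate) in 0.5% v/v final DMSO. Nuclei were stained with Hoechst 33342 after 3.7% formaldehyde fixation, imaged at 20x, and counted; fits bidirectional versus DMSO.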

[12] = APR_HepG2_P-H2AX_72hr: Apredica 72-hour HepG2 Assay for H2AX Phosphorylation (AID 2282916); settings: imaging, actives raise or lower the signal;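 also: phospho-histone H2A.x immunostain intensity per cell marking DNA damage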
Method in brief: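 Phospho-histone H2A.x immunofluorescence, multiplexed with Hoechst and c-Jun, quantified by high-content imaging. Compounds applied to HepG2 for 72 h across ten concentrations (0.39–200 uM, 0.5% DMSO), in duplicate; DMSO baseline.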

[13] = APR_HepG2_MitoMembPot_72hr: Apredica 72-hour HepG2 Assay for Mitochondrial Membrane Potential (AID 2282917); settings: imaging, actives raise or lower the signal
Method in brief: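 HepG2 cells exposed 72 h to compounds at 0.39–200 uM (0.5% v/v DMSO, duplicates); MitoTracker Red CMXRos 250 nM loaded 30 min before 3.7% formaldehyde fixation, imaged by HCS fluorescence. Bidirectional fit versus DMSO.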

[14] = APR_HepG2_MicrotubuleCSK_72hr: Apredica 72-hour HepG2 Assay for Microtubule CSK Stabilty (AID 2282919); settings: HepG2 microtubule cytoskeleton, high-content imaging, actives raise or lower the signal
Method in brief: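 Ten-point dosing (0.39–200 uM, 0.5% DMSO) of HepG2 for 72 hr, with taxol as the cytoskeletal positive control. The cells were formaldehyde-fixed and then stained with alpha-tubulin/Cy5 and Hoechst. Imaging at 20x used a −2 um Z offset for tubulin.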

[15] = APR_HepG2_P-H2AX_24hr: Apredica 24-hour HepG2 Assay for H2AX Phosphorylation (AID 2282920); settings: high-content imaging, actives raise or lower the signal
Method in brief: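 HepG2 cells dosed 24 h at 0.39–200 uM (10 points, duplicate, 0.5% DMSO final). Formaldehyde-fixed and permeabilized, then immunostained for phospho-H2A.x with Hoechst. Fluorescence quantified by high-content imaging, fitted bidirectionally versus DMSO.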

[16] = APR_HepG2_StressKinase_72hr: Apredica 72-hour HepG2 Assay for Stress Kinase (AID 2282921); settings: HepG2 stress kinase (phospho-c-Jun) imaging, actives raise or lower the signal
Method in brief: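 Stress kinase signal is phospho-c-Jun immunofluorescence (1:500 primary, Cy3 secondary) in fixed, permeabilized human HepG2 cells imaged at 20x. Exposure lasted 72 hr over ten concentrations from 0.39 to 200 uM, 0.5% DMSO, in duplicate. Bidirectional fit versus DMSO.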

[17] = APR_HepG2_StressKinase_24hr: Apredica 24-hour HepG2 Assay for Stress Kinase (AID 2282922); settings: HepG2 stress kinase (phospho-c-Jun) imaging, actives raise or lower the signal
Method in brief: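 After 24 hr compound treatment (up to 200 uM, final DMSO 0.5% v/v), HepG2 cells are fixed and multiplex-labeled; phospho-c-Jun intensity is captured by high-content fluorescence imaging and analyzed relative to DMSO.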

[18] = APR_HepG2_p53Act_72hr: Apredica 72-hour HepG2 Assay for p53 Activation (AID 2282923); settings: high-content imaging, actives raise or lower the signal;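 also: average cellular p53 protein immunofluorescence intensity in HepG2 cells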
Method in brief: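 After 72 h with compound (ten points, 0.39 to 200 uM, final DMSO 0.5% v/v), fixed HepG2 cells were labelled with sheep anti-p53 and Hoechst 33342 and imaged; gain or loss versus DMSO scored.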

[19] = APR_HepG2_MitoMass_72hr: Apredica 72-hour HepG2 Assay for Mitochondrial Mass (AID 2282924); settings: high-content imaging, actives raise or lower the signal;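 also: MitoTracker Red CMXRos stain intensity per cell imaged as mitochondrial mass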
Method in brief: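 Steps: treat HepG2 72 hr (0.39–200 uM, duplicate wells); load MitoTracker Red CMXRos, 250 nM, 30 min; fix with 3.7% formaldehyde, permeabilise with 0.5% Triton X-100; capture images, nuclei via Hoechst 33342; fit bidirectionally against DMSO.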

[20] = APR_HepG2_NuclearSize_72hr: Apredica 72-hour HepG2 Assay for Nuclear Size (AID 2282925); settings: high-content imaging, actives raise or lower the signal
Method in brief: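 Compounds (0.39–200 uM, final DMSO 0.5%) were applied to HepG2 for 72 hr. Cells were then formaldehyde-fixed, permeabilized and labelled with Hoechst 33342. Nuclear diameter was quantified from six images per well.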

Measured: AC50

C=CC#N
inactive: [1] | [2]

CC(C)(c1ccc(OCC2CO2)cc1)c1ccc(OCC2CO2)cc1 (stereo not drawn)
inactive: [1]
active: [2] 36 µM

O=C/C=C/c1ccccc1
inactive: [1] | [2]

COP(=O)(OC)O/C(=C\Cl)c1cc(Cl)c(Cl)cc1Cl
inactive: [1] | [2]

COC(=O)c1sccc1S(=O)(=O)NC(=O)Nc1nc(C)nc(OC)n1
inactive: [1] | [2]

O=P(O)(O)CN(CP(=O)(O)O)CP(=O)(O)O
inactive: [1] | [2]

CCOC(=O)Nc1cccc(OC(=O)Nc2ccccc2)c1
inactive: [1] | [2]

Nc1ccc(Cl)cc1C(=O)c1ccccc1
inactive: [1] | [2]

Oc1c(I)cc(I)cc1I
inactive: [1] | [2]

CC(=[OH+])/C=C(/C)[O-].CC(=[OH+])/C=C(/C)[O-].CC(=[OH+])/C=C(/C)[O-].[Al]
inactive: [1] | [2]

C(=NC1CCCCC1)=NC1CCCCC1
inactive: [1] | [2]

COS(=O)(=O)c1ccc(C)cc1
inactive: [1] | [2]

COc1cc(-c2ccc(N)c(OC)c2)ccc1N
active: [3] 58.7 µM | [5] 26.9 µM | [7] 12.7 µM | [10] 13.8 µM | [11] 56.5 µM | [12] 24.8 µM | [13] 14.3 µM | [14] 42.1 µM | [15] 50.8 µM | [18] 35.2 µM | [2] 31 µM and 29.3 µM
inactive: [3] | [4] | [5] | [6] | [7] | [8] | [9] | [10] | [11] | [12] | [13] | [14] | [15] | [16] | [17] | [18] | [19] | [20]

Reference: PubChem BioAssay (EPA / NIEHS)
